HGIII-sPLA2 inh – Inhibits HGIII-sPLA2 liposome hydrolysis, primary screen. QFRET BODIPY PC-A2 liposome hydrolysis, fluorescence. inhibition, % at 12.2 µM. 370,000 compounds, 0.56% hits;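 active = inhibition above mean plus 3 SD of compounds lying within the high and low control bounds, cut at about 19% in these data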;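 also: 0% = median of test compound wells and 100% = no enzyme DMSO wells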
GRIN3A LBD mod – NR3A (human) ligand-binding domain modulation; NR3A LBD differential scanning fluorimetry, Tm shift; 0% = protein alone, 100% = glycine-bound protein; Tm shift relative to glycine control, % at 25 µM; 340,000 compounds, 2.5% hits; AID 1259313;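 active = melting temperature shift of at least 10% of the positive control shift, at one fixed dose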
ADAM17 inh – inhibitors of human ADAM17; inhibition, % at 6.95 µM; P78536; AID 720648; recombinant ADAM17, EDANS/DABCYL FRET peptide cleavage; 370,000 compounds, 0.83% hits;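 active = inhibition above the mean of compounds lying between control limits plus 3 SD, set per campaign, cut at about 8.5% in these data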;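 also: 0% = DMSO-only wells as the low control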
FAS-TE inh – FAS thioesterase (human) inhibition; recombinant FAS-TE, OMFH fluorogenic substrate, fluorescence endpoint; 360,000 compounds, 0.67% hits; inhibition, % at 15 µM; P49327; AID 602261;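 active = compounds whose normalised, plate-corrected inhibition of enzyme fluorescence in the single-dose primary screen is 50% or more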;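 also: 0% = DMSO with enzyme and 100% = substrate without enzyme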
ADAM10 inh – inhibits human ADAM10 | recombinant ADAM10, EDANS/DABCYL FRET peptide cleavage, 3 h | inhibition, % at 7 µM | 370,000 compounds, 0.62% hits | AID 720582;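 active = inhibition above a per-campaign cutoff equal to the mean of compounds falling between control-based bounds plus 3 SD, cut at about 20% in these data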;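 also: 0% = DMSO wells while the 100% control is not disclosed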
FAS-TE conf – confirmation of human fatty acid synthase thioesterase inhibitors; AID 624325; recombinant FAS-TE, OMFH fluorogenic substrate, fluorescence; shares compounds with FAS-TE inh; 2,300 compounds, 45% hits; inhibition, % at 15 µM;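 active = compounds inhibiting the enzyme by at least 50% at 15 µM in any one of the replicates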;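 also: 0% = enzyme with DMSO only and 100% = wells lacking enzyme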
* = called active by the depositor; . = not tested or not shown. Compounds with a hit are over-represented: about 4.3% of the library has one in this group of screens.

SMILES | HGIII-sPLA2 inh | GRIN3A LBD mod | ADAM17 inh | FAS-TE inh | ADAM10 inh | FAS-TE conf
COc1cc(-n2c(C)nc3cc(C(=O)N4CC(C)CC(C)C4)ccc32)cc(OC)c1OC (configuration not stated) | 3 | . | 4 | . | 3 | .
O=C(NCCO)[C@H](Cc1ccccc1)NC1(C(=O)NCCc2c[nH]c3ccccc23)CCCCC1 | -57 | . | 0 | . | 1 | .
O=[N+]([O-])c1ccc(S(=O)(=O)Nc2nnc(C3CCCCC3)s2)cc1 | -33 | -12 | 4 | 50* | 8 | 65*
CCOC(=O)[C@@H]1[C@H]2COc3cc(OC)ccc3[C@H]2N2C(=O)N(c3cccc(Cl)c3)C(=O)[C@@]12C | . | 0 | . | 74* | . | 48*
O=C(Oc1ccc(Br)cc1C(=S)N1CCCC1)c1ccccc1F | -9 | 2 | 6 | 21 | 10 | .
CC(C)C[C@H]1C(=O)N2CCC[C@H]2[C@]2(O)O[C@](NC(=O)C3C=C4c5cccc6[nH]c(Br)c(c56)C[C@H]4N(C)C3)(C(C)C)C(=O)N12 (some centres not stated) | -24 | -8 | -15 | 52* | -48 | 25
Cc1ccc([N+](=O)[O-])cc1NC(=O)c1ccc(C(C)(C)C)cc1 | 14 | -6 | 1 | 68* | -7 | 72*
O=C(N[C@H](Cc1ccccc1)C(=O)N1CCN(c2ccc(Cl)cn2)CC1)[C@H]1O[C@@H](n2ccc(=O)[nH]c2=O)[C@H](O)[C@@H]1O | 3 | . | -18 | . | -72 | .
Cc1ccc([N+](=O)[O-])cc1NC(=O)CN(C(=O)c1ccc(Cl)cc1)C1CCCCC1 | -1 | -9 | 0 | 86* | 2 | 91*
O=C(O)c1ccccc1C(=O)Nc1cccc([N+](=O)[O-])c1 | 4 | -1 | -2 | -3 | 1 | .
CC1(C)CC2CC(C)(CN2S(=O)(=O)c2ccc(C(=O)Nc3ccc(Cl)c(S(=O)(=O)N4CCOCC4)c3)cc2)C1 (configuration not stated) | -2 | 1 | 2 | 80* | 1 | 13
CC1CCC2(CCC(=O)N2C[C@@H](O)c2ccccc2)CC1 (some centres not stated) | 2 | . | -4 | . | -3 | .
COc1cccc(C2C3=C(N=c4s/c(=C\c5ccc(O)cc5)c(=O)n42)c2ccccc2CC3)c1OC (configuration not stated) | -3 | -14 | -3 | 4 | -5 | .
Cc1cccc(C)c1N1CCN(c2nc(N(C)C)oc(=O)c2C#N)CC1 | -1 | 3 | -3 | 56* | 0 | 17
Cc1ccc(S(=O)(=O)N2C3CCCCC3O[C@H]2CC(=O)c2ccccc2)cc1 (some centres not stated) | -2 | . | 1 | . | 0 | .
O=C(COc1ncnc2ccccc12)Nc1ccc(Cl)c([N+](=O)[O-])c1 | -12 | -12 | 5 | 68* | 5 | 66*
O=[N+]([O-])c1ccc(Cl)c(/C=N/Nc2nc(N3CCOCC3)nc(N3CCOCC3)n2)c1 | -1 | 3 | -5 | 51* | 2 | 5
CC(C)c1ccc(/C=N/Nc2cc(N3CCOCC3)nc(N3CCOCC3)n2)cc1 | -2 | -8 | 2 | 89* | 2 | 90*
COC(=O)[C@]12C=CCN1[C@H](c1ccc(OC)c(OC)c1)c1c(c3ccccc3n1S(=O)(=O)c1ccc(C)cc1)C2 | -1 | . | -8 | . | -24 | .
CC1N(C)c2cc(NC(=O)c3cccs3)c(P(=O)(Nc3ccc([N+](=O)[O-])cc3)N3CCOCC3)cc2C1(C)C (configuration not stated) | 4 | -4 | 6 | 52* | -6 | 34
COc1ccc(OC)c(NC(=O)COC(=O)CCC2CCCC2)c1 | -8 | 2 | 1 | 16 | -2 | .
COC(=O)c1cc(-c2ccc(C)c(C)c2)c(=O)n2c1CCC2 | 2 | . | -19 | . | -47 | .
CCC(C)[C@@H](C(=O)OC)N(Cc1cn(Cc2ccccc2)nn1)S(=O)(=O)c1ccccc1Br (some centres not stated) | -2 | . | 5 | . | 11 | .
O=C(COc1ccc([N+](=O)[O-])cc1)N1CCc2ccccc2C1 | -5 | -4 | -3 | 70* | 10 | 83*
N#C/C(=C\c1ccc(O)c([N+](=O)[O-])c1)c1nc2ccccc2s1 | -25 | -2 | 0 | 20 | 1 | .
SMILES | HGIII-sPLA2 inh | GRIN3A LBD mod | ADAM17 inh | FAS-TE inh | ADAM10 inh | FAS-TE conf
COC(=O)[C@]12C[C@H](CC(=O)N3CCOCC3)C(=O)N(Cc3ccc4c(c3)OCO4)C1=C[C@H](C(C)C)O[C@@H]2C1CC1 | 0 | . | -5 | . | -198 | .
CCCCNC(=O)C1(C(=O)c2ccc(OC)cc2)CC(c2ccccn2)=NO1 (configuration not stated) | -2 | . | -3 | . | -3 | .
O=C(NC(=S)Nc1cccc(C(F)(F)F)c1)c1ccc2nonc2c1 | 9 | 9 | 3 | 51* | 8 | 20
O=C(Nc1ccc(F)cc1)C(c1ccccc1)N1CCN(S(=O)(=O)c2ccc3ccccc3c2)CC1 (configuration not stated) | -13 | 7 | 5 | 86* | 20 | 18
COc1ccc(-c2csc3ncnc(N4CCN(S(=O)(=O)c5cccc(C(F)(F)F)c5)CC4)c23)cc1 | -7 | 3 | 1 | 50* | 5 | 8
CN(c1c2c(nc3ncnn13)CCCC2)C1CCCCC1 | 0 | . | 3 | . | 5 | .
CC(C)N1CCc2c(sc(NC(=O)c3ccc([N+](=O)[O-])o3)c2C(N)=O)C1 | 10 | . | 4 | 60* | 5 | 71*
COc1ccc(S[C@]2(C(=O)NC3CC3)CC(=O)N[C@@H]2c2ccc(OC)cc2)cc1 | 11 | . | -3 | . | -10 | .
CN1C(=O)/C(=C\c2ccccc2OCc2ccccc2)SC1=S | 4 | 0 | -2 | 15 | 2 | .
CCn1c2ccccc2c2cc(NC(=O)c3ccc(C)c([N+](=O)[O-])c3)ccc21 | 8 | 7 | 2 | 52* | 8 | -2
COC(=O)c1ccccc1NC(=O)COC(=O)c1ccc(C)c(NC(=O)c2ccco2)c1 | 2 | -2 | 2 | 71* | 9 | 17
O=C(CN1CCc2onc(-c3ccc(-n4cc(C5=CCCCC5)nn4)cc3)c2C1=O)N1CCOCC1 | -2 | . | -1 | . | -17 | .
CCCOc1ccc(NC(=O)CC2C(=O)N(C)C(=S)N2Cc2cccs2)cc1 (configuration not stated) | -53 | 9 | 6 | 64* | 12 | 65*
CCN1C(=O)[C@H]2[C@@H](c3ccc(C)cc3)N3C(=O)N(c4cccc(Cl)c4)C(=O)[C@@]3(Cc3ccc(Cl)cc3)[C@H]2C1=O | -19 | 0 | 8 | 86* | 17 | 53*
